Bioassay records deposited in PubChem by National Center for Advancing Translational Sciences (NCATS).
Rows were chosen to be rich in hits. Some 5.6% of all compounds tested hit in one or more screens of this group.
RORg inh: qHTS for inhibitors of ROR gamma transcriptional activity | Drosophila S2 Gal4-RORgamma UAS-luciferase reporter, 20 h | Potency, µM (highest dose often 53.6 µM), inactives show at the top dose activity change, negative = inhibition, most hits filed as inhibitors | 310,000 tested, 5.4% active | AID 2551, 2010; note: potency is the fitted concentration of half-maximal effect; nearly all actives have a fitted effect of over 60% in size
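In this cell-based reporter format, copper sulfate (700 uM final) drives Gal4–ROR gamma fusion expression from a metallothionein promoter in Drosophila Schneider cells; compounds preincubated 1 hr, reporter read after 20 hr at ambient temperature.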
Six1-Eya2 inh: qHTS Assay for Inhibitors of the Six1/Eya2 Interaction | 360,000 tested, 0.56% active | activity change, % (test concentration not listed) | Homeobox protein SIX1 (Homo sapiens) + Protein phosphatase EYA2 (Homo sapiens), … | AID 651725, 2012 | AlphaScreen GST-Six1/His-Eya2 binding, biochemical; stronger effect = lower value; in the data active = activity change below about -65%; inconclusive = mostly about -30% to -63%
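Compounds are tested against tagged Six1 and Eya2 proteins bridged by glutathione donor and nickel acceptor beads; after a one-hour incubation at 37 °C without light, AlphaScreen emission is recorded.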
VP16 counter: VP16 counterscreen qHTS for inhibitors of ROR gamma transcriptional activity | Drosophila S2 Gal4-VP16 UAS-luciferase, luminescence, 20 h | Potency, µM (top dose mostly 53.6 µM), for inactives: top-dose activity, negative = inhibition, most hits filed as inhibitors | 310,000 tested, 3.5% active;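 note: Gal4-VP16 expression switched on by copper sulfate through the metallothionein promoter; potency is the fitted concentration of half-maximal effect; nearly all actives have a fitted effect of over 50% in size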
CtBP-E1A inh: qHTS Assay for Inhibitors of the CtBP/E1A Interaction; AlphaScreen GST-E1A/His-CtBP binding, 1536-well; stronger effect = lower value; CtBP / adenovirus E1A interaction (AlphaScreen); 340,000 tested, 0.49% active; AID 651724, 2012; activity change, % (test concentration not listed); in the data active = activity change below about -65%; inconclusive = mostly about -30% to -63%
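AlphaScreen with 125 nM GST-E1A and 125 nM His-CtBP (5X stocks) in Tris pH 8.0, 300 mM NaCl, BSA, Tween 20, TCEP. Compounds preincubated 2 h at 37 deg C, then glutathione donor/nickel acceptor beads added for 1 h at 37 deg C in dark.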
PKM2 activator: qHTS Assay for Activators of Human Muscle isoform 2 Pyruvate Kinase. 260,000 tested, 0.34% active. purified PKM2, Kinase-Glo ATP luminescence, activation; response scale: 0% is enzyme alone, no compound. Pyruvate kinase PKM (Homo sapiens), P14618. Potency, µM (highest dose often 57.5 µM), without a hit: top-dose activation, most hits filed as activators; note: potency is the fitted concentration of half-maximal effect; nearly all actives have a fitted effect of over 55% in size
Target sequence (P14618 whole entry, looked up, canonical isoform): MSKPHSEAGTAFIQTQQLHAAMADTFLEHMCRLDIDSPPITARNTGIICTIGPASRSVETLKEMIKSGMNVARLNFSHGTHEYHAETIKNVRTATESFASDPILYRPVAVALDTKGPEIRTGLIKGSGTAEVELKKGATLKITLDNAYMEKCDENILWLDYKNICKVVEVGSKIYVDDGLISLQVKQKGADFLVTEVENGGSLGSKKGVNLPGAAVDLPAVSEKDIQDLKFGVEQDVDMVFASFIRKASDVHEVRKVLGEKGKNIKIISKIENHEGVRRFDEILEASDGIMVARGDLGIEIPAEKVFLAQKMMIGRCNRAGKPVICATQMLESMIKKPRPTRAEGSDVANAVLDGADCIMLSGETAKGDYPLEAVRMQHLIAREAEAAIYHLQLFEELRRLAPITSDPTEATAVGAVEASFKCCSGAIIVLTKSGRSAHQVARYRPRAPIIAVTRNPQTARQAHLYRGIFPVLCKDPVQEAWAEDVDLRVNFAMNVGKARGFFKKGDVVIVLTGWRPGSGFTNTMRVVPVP
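Purified hPK-M2 (>95% pure) converted ADP (0.1 mM final) to ATP with 0.5 mM PEP in 50 mM imidazole pH7.2, KCl, MgCl2, Tween 20, BSA; 1 h at room temperature. ATP detected by Kinase-Glo luminescence.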
Starred values were filed as active, the others as inactive; ? = inconclusive; . = not tested or not shown; [ ] = remark or other dose. Unless noted, calls come from the whole dose curve; as a rule, active = well fitted curve in the direction sought with a large enough effect; inconclusive = small, poorly fitted or top-dose-only effect, or another doubt; inactive = no such curve, though single readings can be large; an effect the other way counts as inactive or inconclusive. % is set by controls: 0 for no effect and ±100 for the full control effect.

SMILES | RORg inh | Six1-Eya2 inh | VP16 counter | CtBP-E1A inh | PKM2 activator
CCOC(=O)c1ccc(Nc2nc(C(=O)OCC)nc3ccccc23)cc1 | -30.5% | -78.9* | -26.7% | -89.5* | 8.9%
O=C(CNC(=O)c1cccs1)N/N=C/c1ccc(O)cc1O | 33.5% | -86.2* | -7.4% | ? | 6.8%
Cc1ccc2c(c1)C1C=CCC1C(C(=O)O)N2 (stereo not drawn) | -11.1% | . | -6.5% | . | 13.9%
O=C(/C=C/c1ccncc1)c1ccc2c(c1)OCCO2 | 3.98µM* | 9.2 | 5.01µM* | -1.5 | 11.3%
CN(CCOc1ccccc1)C(=O)c1cc([N+](=O)[O-])cc([N+](=O)[O-])c1 | -7.5% | -2.9 | 29.8% | -3.2 | 0.0%
C=CCn1c(=S)[nH]c2cc(-c3ccccc3)sc2c1=O | 1µM* | -1.8 | 2µM* | -5.4 | .
COc1cc2nc(=S)n3[nH]c(COc4ccccc4C)nc3c2cc1OC | 0.199µM* | -15.0 | 0.398µM* | 5.1 | 2.4%
S=C(Nc1ccccc1)N1N=C(c2cccs2)CC1c1cccs1 (stereo not drawn) | ? | -15.8 | -5.3% | 0.0 | -1.3%
CNC(=S)NC12CC3CC(CC(C3)C1)C2 | 2.51µM* | 7.4 | 7.94µM* | 4.1 | -6.1%
COc1ccc(/C=C2/C(=O)N(c3nc4ccccc4s3)N=C2CSc2ccc(Cl)cc2)cc1 | 14.1µM* | -19.5 | 12.6µM* | -6.4 | -9.9%
O=[N+]([O-])c1cc([N+](=O)[O-])c(Oc2ccc(Cl)c3cccnc23)cc1NN1CCCCC1 | 6.31µM* | -15.0 | ? | -9.7 | -2.9%
Cc1onc(-c2ccccc2Cl)c1C(=O)NC(=S)Nc1ccc(C(C)(C)C)cc1 | 7.94µM* | 4.4 | 12.6µM* | . | -6.2%
CC1CCN(CC(=O)Nc2ccc(S(=O)(=O)N3C(C)CCCC3C)cc2)CC1 (stereo not drawn) | 16.0% | 1.3 | -4.9% | 5.8 | 3.2%
CCOc1ccc(C(=O)Nc2ccccc2N2CCN(C(=O)c3ccccc3)CC2)cc1[N+](=O)[O-] | -12.7% | -1.9 | -10.6% | -15.8 | 1.7%
CCN(CC(=O)Nc1ccc(C(=O)Nc2ccc(OC)cc2)cc1)Cc1nc2ccccc2c(=O)[nH]1 | 3.16µM* | -2.9 | ? | . | -7.0%
Brc1ccc(N=Nc2ccc3ccccc3n2)cc1 | 0.112µM* | -8.5 | 0.447µM* | -12.1 | -15.0%
Cc1cccc(NS(=O)(=O)c2ccc(C(=O)N3CC(C)OC(C)C3)cc2)c1C (stereo not drawn) | . | -3.2 | . | 1.2 | .
Cc1cc(C)n(-c2ccccc2C#N)n1 | 18.4% | -0.8 | -2.7% | -1.4 | 3.0%
CN(CC1COc2ccccc2O1)C(=O)c1ccc(Cl)c(S(=O)(=O)N2CCCCCC2)c1 (stereo not drawn) | . | -3.1 | . | -2.6 | .
CC(C)(C)C(=O)Nc1ccc(/C=C/C(=O)c2ccco2)cc1 | 10µM* | 6.1 | -9.8% | 2.4 | 0.9%
CNC(=S)N1N=C(c2ccccc2)CC1c1ccccc1Cl (stereo not drawn) | 17.8µM* | 7.8 | -9.3% | 3.5 | 8.2%
CNc1nnc(SCC(=O)c2c(N)n(C3CC3)c(=O)[nH]c2=O)s1 | . | -3.3 | . | 2.0 | .
Clc1ccc(CCNc2nc3ccccc3s2)cc1 | 11.2µM* | 5.9 | 1.7% | 9.0 | 0.7%
O=C1C(C2=NC(c3ccccn3)C3C(=O)N(c4ccc(OC(F)(F)F)cc4)C(=O)C23)=C(O)c2ccccc21 (stereo not drawn) | 4.2% | -8.7 | 0.1% | -8.2 | -5.3%
COc1ccc2c(c1)C(c1ccc(Cl)cc1)NC(=O)C2 (stereo not drawn) | . | 0.5 | . | 2.8 | .
SMILES | RORg inh | Six1-Eya2 inh | VP16 counter | CtBP-E1A inh | PKM2 activator
COc1cccc(C(=O)/C=C/Nc2cccc(O)c2)c1 | 7.94µM* | -7.1 | 1.26µM* | -0.7 | -27.9%
O=C(O)/C=C/C(=O)Nc1ccccc1SC(F)(F)F | -137.5% | 2.9 | 10µM* | -10.6 | ?
CN1Cc2c(N)cccc2[C@H](c2ccccc2)C1 | 3.3%[16.9 µM] | . | -7.0%[17 µM] | . | .
CC(C)(C)OC(=O)C[C@H]1C/C=C\C[C@@H](CC(=O)NCCO)C(=O)N[C@H](C(C)(C)C)COC1=O | . | 0.3 | . | 2.7 | .
CS(=O)(=O)N1CCN(c2ccc([N+](=O)[O-])c(NCc3cccnc3)c2)CC1 | 17.8% | -1.5 | -1.6% | -9.2 | 10µM*
O=C(NC(=S)Nc1cccc(Cl)c1N1CCCCC1)c1ccc2c(c1)OCCO2 | 2.51µM* | -0.4 | 4.47µM* | -8.3 | -12.1%
Cc1c(C)c2c(c(C)c1OC(=O)c1cccnc1)CC[C@@](C)(CCC[C@H](C)CCC[C@H](C)CCCC(C)C)O2 | 1.0% | . | -1.0% | . | .
O=C(OCC(=O)c1ccc[nH]1)c1ccc(F)c(S(=O)(=O)N2CCOCC2)c1 | . | 3.3 | . | . | .
CCCS(=O)(=O)NC(=O)C1(C)CCCN(C(=O)COc2ccccc2)C1 (stereo not drawn) | . | 6.5 | . | 9.3 | .
Cn1c(-c2c(N)n(C3CCCC3)c3nc4ccccc4nc23)nc2ccccc21 | 3.55µM* | 35.1 | 5.62µM* | 41.6 | -2.7%
Cc1cc(-c2n[nH]c(=S)n2-c2ccccc2C)cs1 | 2.82µM* | 0.2 | 6.31µM* | 6.4 | -15.1%
CCOc1ccc(NC(=O)Cn2nnc(C(=O)NCc3ccc4c(c3)OCO4)c2N)cc1 | -32.8% | 0.7 | -18.7% | 1.3 | -5.9%[0.46 µM]
O=c1cc(-c2ccc(O)cc2)oc2cc(OC3OC(CO)C(O)C(O)C3O)c(C3OC(CO)C(O)C(O)C3O)c(O)c12 (stereo not drawn) | 2.6% | . | -6.6% | . | .
COCCn1c(C)cc(C(=O)CSc2nc(C)c(C)c(C)n2)c1C | 6.5% | -2.5 | 1.2% | -12.4 | 1.6%
COCCNC(=S)N/N=C/c1ccc([N+](=O)[O-])cc1 | ? | -2.4 | ? | -1.0 | 3.7%
Cc1ccc(-n2c(C)cc(C(=O)COC(=O)c3ccc[nH]c3=O)c2C)cc1 | 11.2µM* | -7.4 | . | -0.7 | -0.7%
C/C(=N\NC(=O)c1ccccc1Cl)c1ccccn1 | 1.26µM* | -91.2* | 2.82µM* | . | .
CC(=O)Nc1ccc(C2NC(=S)N(c3ccccc3C(F)(F)F)C(C)=C2C(=O)N2CCOCC2)cc1 (stereo not drawn) | 4.1% | -4.6 | -16.3% | 2.0 | -0.4%
Cc1cc(C)c(CSc2ncc(-c3ccc([N+](=O)[O-])cc3)[nH]2)c(C)c1 | 10µM* | -19.7 | 7.08µM* | -22.1 | -2.3%
CCCC(=O)Nc1nc(C)c(-c2csc(Nc3cc(OC)ccc3OC)n2)s1 | ? | -17.8 | -20.0% | -15.9 | -3.8%
CC1=C(C(=O)OCc2ccccc2)C(c2ccc3ccccc3c2)NC(=O)N1CCCCCC(=O)O (stereo not drawn) | 7.94µM* | -7.6 | -0.6% | -0.4 | -0.8%
